Tb PYK inh = inhibitors of Trypanosoma brucei pyruvate kinase | TbPYK enzyme, Kinase-Glo Plus ATP luminescence, 45 min | Potency, µM (titrated, usually from 76.8 µM), hits mostly inhibitors | 410,000 compounds, 0.12% hits | Q57TT1; also: nearly all actives have a fitted effect of over 50% in size
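Screened from lowest to highest concentration, compounds were pinned into TbPYK/substrate mixtures, and ADP (130 uM final) was added. Plates sat at room temperature for 45 min prior to Kinase-Glo Plus detection by luminescence.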
Sm TGR block = blocks Schistosoma mansoni thioredoxin glutathione reductase; 360,000 compounds, 3% hits; Potency, µM (top dose mostly 114 µM), usual class: inhibitors; purified TGR, DTNB reduction, TNB absorbance 405 nm; also: nearly all actives have a fitted effect of over 60% in size
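First, TGR (20 nM dispensed) and NADPH were mixed with compound. Second, a 15 min room-temperature incubation followed. Third, further NADPH and then DTNB were added to start the reaction. Finally, TNB absorbance was monitored kinetically.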
RE007 growth inh = less growth of the S. pombe RE007 Vpr strain. S. pombe RE007 Vpr strain, BacTiter-Glo ATP luminescence, 24 h. Potency, µM (series often up to 92.2 µM), most hits filed as inhibitors. 360,000 compounds, 0.21% hits. AID 651644; active = well fitted falling curve with a large enough effect; inconclusive = small, poorly fitted or top-dose-only effect; inactive = no such curve, though single readings can be large or run the other way; also: nearly all actives have a fitted effect of over 50% in size
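Fission yeast RE007 carrying one integrated HIV-1 vpr copy, seeded at OD 0.01 in PMG+AL medium with 23 nL pinned compound. Grown 24 h at 30 degrees; viability read by BacTiter-Glo luminescence after 5 min.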
LmPK inhibitor = blocks Leishmania mexicana pyruvate kinase activity; Q27686; purified LmPK, Kinase-Glo ATP luminescence, 1 h; Potency, µM (top dose mostly 57.5 µM), usual class: inhibitors; 290,000 compounds, 0.37% hits; AID 1721
Target sequence (Q27686 whole entry, looked up): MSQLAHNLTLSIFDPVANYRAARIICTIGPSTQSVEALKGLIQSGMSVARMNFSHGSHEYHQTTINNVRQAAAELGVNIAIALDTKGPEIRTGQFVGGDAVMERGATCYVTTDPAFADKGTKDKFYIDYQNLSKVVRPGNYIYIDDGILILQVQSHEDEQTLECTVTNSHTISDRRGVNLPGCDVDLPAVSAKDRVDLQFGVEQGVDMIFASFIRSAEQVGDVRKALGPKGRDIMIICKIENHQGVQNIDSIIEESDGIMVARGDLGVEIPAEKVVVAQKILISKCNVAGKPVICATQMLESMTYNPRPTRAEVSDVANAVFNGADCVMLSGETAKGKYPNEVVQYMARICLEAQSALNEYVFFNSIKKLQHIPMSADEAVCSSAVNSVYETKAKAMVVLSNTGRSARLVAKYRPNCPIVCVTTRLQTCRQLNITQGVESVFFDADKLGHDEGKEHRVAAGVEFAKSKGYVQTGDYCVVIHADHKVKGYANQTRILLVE
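0.1 nM LmPK, 0.5 mM PEP, 0.1 mM ADP; 50 mM imidazole pH 7.2, 7 mM MgCl2, 50 mM KCl; 1 h RT. Kinase-Glo luminescence readout, normalized to no-enzyme (full inhibition) and uninhibited wells.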
Of the large screens only hits and unclear results are named; the others gave an inactive call. An excerpt weighted towards active compounds, which were near 3% of everything screened. Unless noted, calls follow the shape of the dose curve; as a rule, active = well fitted curve in the direction sought with a large enough effect; inconclusive = small, poorly fitted or top-dose-only effect, or another doubt; inactive = no such curve, though single readings can be large; an effect the other way counts as inactive or inconclusive.

CC(C)(C)C(=O)NC(=S)Nc1cccc(C(=O)O)c1	none
Cc1cccnc1NCc1ccc(O)c2ncccc12	Sm TGR block 0.282µM
O=[N+]([O-])c1ccc(N2CC2)c([N+](=O)[O-])c1	RE007 growth inh inconclusive (no result: Sm TGR block, LmPK inhibitor)
O=C(Cn1cc(SCc2ccc(F)cc2)c2ccccc21)N1CCCC1	none (no result: RE007 growth inh, LmPK inhibitor)
O=C(CSc1ccc(-c2ccco2)nn1)NC1CCCC1	Sm TGR block 18µM
Cc1ccc(-n2c3c(cc(C(=O)NCc4ccco4)c2=O)C(=O)CC(C)(C)C3)cc1	Sm TGR block 22µM
CC(C)(C)c1ccc(C(=O)N2CCN(C(=O)c3cccs3)CC2)cc1	none (no result: Sm TGR block, LmPK inhibitor)
c1ccc(N2CC3CCc4ccccc4C3=N2)cc1 (stereo not given)	Sm TGR block 44.7µM
COC(C#CCCN(C)C)(c1ccccc1)c1ccccc1	Sm TGR block 28.2µM, RE007 growth inh inconclusive
Cc1ccc(C(=O)/C=C/c2ccc3c(c2)OCCO3)c(O)c1	none
O=[N+]([O-])C(Br)(CO)CO	Tb PYK inh 10µM (no result: Sm TGR block, RE007 growth inh, LmPK inhibitor)
COC(=O)C(CCSC)Nc1ncnc2onc(-c3ccc(F)cc3)c12 (stereo not given)	none (no result: RE007 growth inh, LmPK inhibitor)
Cc1ccc(-c2c3c(=O)n(C)c(=O)n(C)c3cn2Cc2ccccn2)cc1	Sm TGR block 35.5µM
CC(C)OC(=O)CSc1nnc(-c2cnccn2)n1Cc1ccco1	none
CC(=O)c1ccc(NC(=O)c2noc3c2CCC3)cc1	Sm TGR block 39.8µM
CC(=O)N1CCc2cc(S(=O)(=O)NC(Cc3ccccc3)C(=O)NCc3ccccc3)ccc21 (stereo not given)	none (no result: RE007 growth inh, LmPK inhibitor)
CC(C)CCNC(=O)C1CCN(S(=O)(=O)c2ccc3c(c2)CC(C)N3C(=O)C2CCC2)CC1 (stereo not given)	none
O=C1C=C(N2CCOCC2)c2ccccc2C1=O	Sm TGR block inconclusive
CCOC(=O)C1CCCN(c2c(N3CCC(N4CCCCC4)CC3)c(=O)c2=O)C1 (stereo not given)	Sm TGR block 89.1µM
C(=C1/CCCC2=C1Nc1ncnn1C2c1ccccc1)/c1ccccc1 (stereo not given)	Sm TGR block 0.501µM (no result: Tb PYK inh, RE007 growth inh)
Cc1ccc(Nc2c(F)cccc2Cl)c(CC(=O)O)c1	none (no result: Sm TGR block, RE007 growth inh, LmPK inhibitor)
Cc1cccc(C)c1NC(=O)CCS(=O)(=O)c1ccc(Br)cc1	none
Cc1ccc(CS(=O)(=O)c2ncc(Cl)c(C(=O)Nc3ccc(OC(F)F)cc3)n2)cc1	Sm TGR block 10µM
CCCCNC(=O)/C(=C\c1ccc([N+](=O)[O-])o1)NC(=O)c1ccccc1	Sm TGR block 45µM
O=C1CC(N2CCCc3ccccc32)C(=O)N1c1ccccc1 (stereo not given)	Sm TGR block 25.1µM
CCC1CCCCN1C(=O)COC(=O)COc1ccc(Br)cc1 (stereo not given)	none (no result: Sm TGR block, LmPK inhibitor)
CC(=O)N1CCC2(CC1)C(C#N)=C(N)Oc1n[nH]c(C(F)(F)F)c12	Sm TGR block 28.2µM
C/C=C/C=C/C(=O)N1CC2(CC(c3cccc(NC(=O)CCCCC)c3)=NO2)C[C@H]1C(N)=O (stereo not given in full)	Sm TGR block inconclusive
Cc1cc(C)n(CCc2nc(-c3cccs3)cs2)n1	none
Cc1cccc2c1N(Cc1ccccc1OCCC(C)C)C(=O)C2=O	none (no result: RE007 growth inh, LmPK inhibitor)
c1ccc(-c2ccc(-c3nccc4ccccc34)[nH]2)cc1	LmPK inhibitor 25.1µM (no result: Tb PYK inh, RE007 growth inh)
O=C(COC(=O)/C=C/c1ccco1)Nc1cc(S(=O)(=O)N2CCOCC2)ccc1Cl	none (no result: Sm TGR block, LmPK inhibitor)
O=C1C2C3C=CC(C4CC34)C2C(=O)N1c1ccc2c(c1)OCO2 (stereo not given)	Sm TGR block 44.7µM
CC(=O)c1cccc2c(O)c(C3=Nc4ccccc4C3=O)[nH]c12	Tb PYK inh inconclusive, Sm TGR block inconclusive, RE007 growth inh inconclusive, LmPK inhibitor 25.1µM
COc1ccccc1-n1c(CNC(=O)c2cccs2)n[nH]c1=S	Tb PYK inh inconclusive, LmPK inhibitor inconclusive

Source: PubChem BioAssay (National Center for Advancing Translational Sciences (NCATS))
